This passage reports AC50 and outcome results from PubChem BioAssay (EPA / NIEHS).

Settings in all cases: mRNA level, 48 h; actives raise or lower the signal
Read-out in assay [1]: Insulin-like growth factor-binding protein 1 (IGFBP1), IGFBP1 (gene 3484)
Kind of assay: LTEA_HepaRG_IGFBP1: Life Technologies and Expression Analysis (LTEA) Assay for Insulin-like growth factor-binding protein 1 (IGFBP1) using HepaRG (AID 2283508). In a few lines: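 Read-out is qRT-PCR transcript level normalized to three housekeeping genes, fitted in both directions against 0.5% DMSO. Differentiated HepaRG cells received eight half-log concentrations (top 100 uM) in duplicate for 48 h in serum-free induction medium.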

Read-out in assay [2]: Interleukin 6 (IL6), IL6 (gene 3569)
Kind of assay: LTEA_HepaRG_IL6: Life Technologies and Expression Analysis (LTEA) Assay for Interleukin 6 (IL6) using HepaRG (AID 2283509). In a few lines: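 Changes in IL6 mRNA, up or down relative to 0.5% DMSO controls, were derived from concentration-response curves in human HepaRG cells treated for 48 h at up to 100 uM, with ACTB, GAPDH and POLR2A as normalizers.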

Read-out in assay [3]: Interleukin 6 Receptor (IL6R), IL6R (gene 3570)
In words: LTEA_HepaRG_IL6R: Life Technologies and Expression Analysis (LTEA) Assay for Interleukin 6 Receptor (IL6R) using HepaRG (AID 2283510). In a few lines:
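In this HepaRG screen, test chemicals act on cells for 48 h at up to 100 uM (eight half-log points, duplicate wells). IL6R expression is quantified by qRT-PCR after normalization to ACTB, GAPDH and POLR2A, with DMSO as baseline.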

Read-out in assay [4]: Potassium channel subfamily K member 1 (KCNK1), KCNK1 (gene 3775)
In words: LTEA_HepaRG_KCNK1: Life Technologies and Expression Analysis (LTEA) Assay for Potassium channel subfamily K member 1 (KCNK1) using HepaRG (AID 2283511). Put shortly: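 Human HepaRG cultures receive test chemicals for 48 h in 0.5% DMSO, top concentration 100 uM with half-log dilutions. Induction or suppression of KCNK1 mRNA relative to DMSO is derived by bidirectional fitting of qRT-PCR data.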

Read-out in assay [5]: Keratin 19 (KRT19), KRT19 (gene 3880)
In words: LTEA_HepaRG_KRT19: Life Technologies and Expression Analysis (LTEA) Assay for Keratin 19 (KRT19) using HepaRG (AID 2283512). Put shortly: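 KRT19 transcript measured by TaqMan qRT-PCR, referenced to three housekeeping genes, after HepaRG cells received test chemicals for 48 h. Eight half-log concentrations, top 100 uM, 0.5% DMSO vehicle; increases and decreases both fitted.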

Read-out in assay [6]: JUN Transcription Factor, JUN (gene 3725)
Kind of assay: LTEA_HepaRG_JUN: Life Technologies and Expression Analysis (LTEA) Assay for JUN Transcription Factor using HepaRG (AID 2283513). In a few lines:
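Gene-expression endpoint: JUN mRNA (qRT-PCR, normalized to three reference genes) in HepaRG cultures treated 48 h with chemicals, duplicate wells, 100 uM maximum with half-log dilutions; bidirectional fitting relative to 0.5% DMSO.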

Read-out in assay [7]: Lipase C (LIPC), LIPC (gene 3990)
Kind of assay: LTEA_HepaRG_LIPC: Life Technologies and Expression Analysis (LTEA) Assay for Lipase C (LIPC) using HepaRG (AID 2283514). Put shortly: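 In this multiplexed gene-expression screen, human HepaRG cultures received test chemicals for 48 h across eight concentrations with 100 uM highest, in duplicate. Values reflect LIPC mRNA induction or suppression versus DMSO vehicle, from normalized qRT-PCR.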

Read-out in assay [8]: MicroRNA 122 (MIR122), gene 406906
Kind of assay: LTEA_HepaRG_MIR122: Life Technologies and Expression Analysis (LTEA) Assay for MicroRNA 122 (MIR122) using HepaRG (AID 2283516). Also: the transcript read is the microRNA miR-122. Put shortly:
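Changes in transcript abundance, up or down relative to 0.5% DMSO vehicle, were scored after 48 h chemical treatment of HepaRG cells (maximum 100 uM). Quantification used TaqMan qRT-PCR normalized to housekeeping genes.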

Read-out in assay [9]: matrix metalloproteinase-10 (MMP10), MMP10 (gene 4319)
In words: LTEA_HepaRG_MMP10: Life Technologies and Expression Analysis (LTEA) Assay for matrix metalloproteinase-10 (MMP10) using HepaRG (AID 2283517). In a few lines: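 In differentiated HepaRG cultures kept in 0.5% DMSO, test chemicals act for 48 h over an eight-point range with a top dose of 100 uM. Expression is then quantified by TaqMan RT-PCR against ACTB, GAPDH and POLR2A.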

Read-out in the next assay: MYC, MYC (gene 4609)
In words: LTEA_HepaRG_MYC: Life Technologies and Expression Analysis (LTEA) Assay for MYC using HepaRG (AID 2283518). In a few lines: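 MYC transcript changes, up or down relative to 0.5% DMSO, from TaqMan qRT-PCR normalized to three housekeeping genes. Human HepaRG cultures received chemicals for 48 h at eight half-log concentrations up to 100 uM, in duplicate.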

Read-out in assay [10]: matrix metalloproteinase-3 (MMP3), MMP3 (gene 4314)
Kind of assay: LTEA_HepaRG_MMP3: Life Technologies and Expression Analysis (LTEA) Assay for matrix metalloproteinase-3 (MMP3) using HepaRG (AID 2283519). In a few lines: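 Human liver HepaRG cultures received chemicals (top concentration 100 uM, 0.5% DMSO) for 48 h in duplicate. MMP3 mRNA induction or loss was then assessed via TaqMan qRT-PCR with housekeeping-gene normalisation.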

Read-out in assay [11]: Paternally Expressed 10 (PEG10), PEG10 (gene 23089)
In words: LTEA_HepaRG_PEG10: Life Technologies and Expression Analysis (LTEA) Assay for Paternally Expressed 10 (PEG10) using HepaRG (AID 2283520).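 As to AC50: PEG10 transcript by qRT-PCR normalised to ACTB GAPDH and POLR2A.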 In a few lines:
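After 48 h exposure of differentiated HepaRG cells (0.5% DMSO vehicle, eight concentrations up to 100 uM, duplicates), PEG10 mRNA was measured by TaqMan qRT-PCR. Values were normalised to endogenous control genes and analysed bidirectionally against vehicle.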

Read-out in assay [12]: Protein phosphatase 2A (PPP2R4), PTPA (gene 5524)
In words: LTEA_HepaRG_PPP2R4: Life Technologies and Expression Analysis (LTEA) Assay for Protein phosphatase 2A (PPP2R4) using HepaRG (AID 2283522). Put shortly:
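Using HepaRG cultures maintained in 0.5% DMSO, chemicals are tested 48 h at up to 100 uM in duplicate. Induction or suppression of PPP2R4 mRNA, measured by qRT-PCR, is fitted bidirectionally against the vehicle baseline.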

Read-out in assay [13]: Phosphatase and tensin (PTEN), PTEN (gene 5728)
Kind of assay: LTEA_HepaRG_PTEN: Life Technologies and Expression Analysis (LTEA) Assay for Phosphatase and tensin (PTEN) using HepaRG (AID 2283523). In a few lines:
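Expression of PTEN is quantified in the human liver line HepaRG following two days of dosing (top concentration 100 uM, half-log dilutions, 0.5% DMSO). Values derive from bidirectional curve fitting relative to DMSO controls.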

Read-out in assay [14]: solute carrier (SLC22A1), SLC22A1 (gene 6580)
In words: LTEA_HepaRG_SLC22A1: Life Technologies and Expression Analysis (LTEA) Assay for solute carrier (SLC22A1) using HepaRG (AID 2283524).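 As to AC50: TaqMan qRT-PCR normalized to ACTB GAPDH and POLR2A housekeeping genes.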 In a few lines: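 Transcript induction or suppression of SLC22A1 in human HepaRG cultures is scored after 48 h chemical treatment, with DMSO (0.5%) as baseline for bidirectional fitting. Concentrations span eight half-log points topping at 100 uM.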

Read-out in assay [15]: Pyruvate Dehydrogenase Kinase 4 (PDK4), PDK4 (gene 5166)
Kind of assay: LTEA_HepaRG_PDK4: Life Technologies and Expression Analysis (LTEA) Assay for Pyruvate Dehydrogenase Kinase 4 (PDK4) using HepaRG (AID 2283525). Put shortly:
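Eight-point, half-log concentration series (max 100 uM, 0.5% DMSO) applied to differentiated HepaRG cells for 48 h in duplicate. Endpoint: PDK4 mRNA induction or repression by qRT-PCR against DMSO baseline.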

Read-out in assay [16]: NAD(P)H dehydrogenase [quinone] 1 (NQO1), NQO1 (gene 1728)
Kind of assay: LTEA_HepaRG_NQO1: Life Technologies and Expression Analysis (LTEA) Assay for NAD(P)H dehydrogenase [quinone] 1 (NQO1) using HepaRG (AID 2283526). In a few lines:
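In this assay, gene expression is read by qRT-PCR after 48 h exposure of HepaRG cells to eight concentrations (max 100 uM, half-log) in 0.5% DMSO. Each chemical runs in duplicate, and activity is scored relative to vehicle.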

Read-out in assay [17]: Nuclear factor erythroid 2-related factor 2 (Homo sapiens) (UniProt Q16236)
Kind of assay: LTEA_HepaRG_NFE2L2: Life Technologies and Expression Analysis (LTEA) Assay for Nuclear factor erythroid 2-related factor 2 (NFE2L2) Transcription Factor using HepaRG (AID 2283527).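 As to outcome: TaqMan qRT-PCR transcript level normalised to ACTB GAPDH and POLR2A housekeeping genes.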 Put shortly: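 Human liver HepaRG line treated in duplicate for 48 h with an eight-point series topping at 100 uM. Gene expression of NFE2L2 by qRT-PCR, bidirectionally fitted against the vehicle control.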

Read-out in assay [18]: Lipoprotein lipase (LPL), LPL (gene 4023)
Kind of assay: LTEA_HepaRG_LPL: Life Technologies and Expression Analysis (LTEA) Assay for Lipoprotein lipase (LPL) using HepaRG (AID 2283515). In a few lines: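 Concentration-response testing used half-log steps from 100 uM in 0.5% DMSO on human HepaRG cells, 48 h, duplicate wells. Phenobarbital 1 mM served as induction control; LPL mRNA was normalized to ACTB, GAPDH, POLR2A.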

Read-out in assay [19]: Nuclear factor NF-kappa-B p105 subunit (Homo sapiens) (UniProt P19838)
In words: LTEA_HepaRG_NFKB1: Life Technologies and Expression Analysis (LTEA) Assay for Nuclear Factor Kappa B Subunit 1 (NFKB1) using HepaRG (AID 2283521).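 Also: TaqMan qRT-PCR transcript normalised to ACTB GAPDH and POLR2A housekeeping genes.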 Put shortly:
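Differentiated human HepaRG cells in serum-free induction medium with 0.5% DMSO were exposed for 48 h to eight half-log concentrations, top 100 uM, in duplicate. NFKB1 mRNA measured by Fluidigm TaqMan qRT-PCR, normalised to ACTB, GAPDH and POLR2A; bidirectional fit versus DMSO.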

Molecules are shown by their SMILES. Calls of active or inactive are those of the source. The calls were made as follows: active = hit-call score of the fitted dose curve at least 0.9, where 1 is the maximum; inactive = score below 0.9.

Sequence of Nuclear factor erythroid 2-related factor 2 (Homo sapiens) (Q16236 whole entry, looked up): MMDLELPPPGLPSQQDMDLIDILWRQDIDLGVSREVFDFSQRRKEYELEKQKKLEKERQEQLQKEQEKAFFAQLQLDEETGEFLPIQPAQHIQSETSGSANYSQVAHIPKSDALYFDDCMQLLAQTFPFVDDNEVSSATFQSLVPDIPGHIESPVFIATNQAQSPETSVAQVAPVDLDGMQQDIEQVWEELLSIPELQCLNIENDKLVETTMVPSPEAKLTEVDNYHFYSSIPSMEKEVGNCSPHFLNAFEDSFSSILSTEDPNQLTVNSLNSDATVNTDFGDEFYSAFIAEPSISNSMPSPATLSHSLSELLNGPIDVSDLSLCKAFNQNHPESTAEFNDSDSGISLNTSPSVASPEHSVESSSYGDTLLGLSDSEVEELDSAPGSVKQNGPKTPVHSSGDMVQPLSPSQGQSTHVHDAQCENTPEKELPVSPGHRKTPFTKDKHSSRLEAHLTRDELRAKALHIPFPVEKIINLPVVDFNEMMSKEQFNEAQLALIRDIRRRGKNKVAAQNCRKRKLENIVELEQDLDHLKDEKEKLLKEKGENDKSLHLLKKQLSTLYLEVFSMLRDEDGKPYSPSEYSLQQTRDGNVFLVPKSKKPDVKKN
Sequence of Nuclear factor NF-kappa-B p105 subunit (Homo sapiens) (P19838 whole entry, looked up): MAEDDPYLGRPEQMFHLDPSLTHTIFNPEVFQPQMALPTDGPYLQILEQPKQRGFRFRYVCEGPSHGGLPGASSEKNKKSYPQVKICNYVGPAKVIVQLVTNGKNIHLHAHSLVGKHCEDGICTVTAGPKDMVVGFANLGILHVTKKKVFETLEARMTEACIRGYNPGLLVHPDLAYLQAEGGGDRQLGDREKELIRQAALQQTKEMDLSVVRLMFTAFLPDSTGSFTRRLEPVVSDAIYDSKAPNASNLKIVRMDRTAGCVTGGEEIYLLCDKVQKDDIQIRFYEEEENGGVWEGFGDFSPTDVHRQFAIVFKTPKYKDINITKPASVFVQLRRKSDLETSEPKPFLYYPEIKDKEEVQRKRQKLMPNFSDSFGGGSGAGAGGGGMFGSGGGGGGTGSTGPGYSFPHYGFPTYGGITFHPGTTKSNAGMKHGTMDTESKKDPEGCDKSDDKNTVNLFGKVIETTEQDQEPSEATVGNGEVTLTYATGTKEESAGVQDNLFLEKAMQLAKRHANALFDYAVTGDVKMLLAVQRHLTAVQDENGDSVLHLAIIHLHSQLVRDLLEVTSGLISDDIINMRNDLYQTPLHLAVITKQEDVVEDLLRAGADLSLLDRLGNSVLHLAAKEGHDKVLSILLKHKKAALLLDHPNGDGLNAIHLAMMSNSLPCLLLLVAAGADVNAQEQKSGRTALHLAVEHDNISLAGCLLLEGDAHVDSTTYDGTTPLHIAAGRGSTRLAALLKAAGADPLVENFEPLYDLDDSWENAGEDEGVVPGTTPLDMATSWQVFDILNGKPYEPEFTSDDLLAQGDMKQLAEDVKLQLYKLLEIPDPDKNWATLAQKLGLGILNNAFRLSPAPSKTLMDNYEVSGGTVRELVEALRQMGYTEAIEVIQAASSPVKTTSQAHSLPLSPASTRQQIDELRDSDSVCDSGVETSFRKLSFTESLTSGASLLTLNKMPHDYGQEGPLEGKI

On to `CNc1cnn(-c2cccc(C(F)(F)F)c2)c(=O)c1Cl`, for which the AC50 was 17.4 µM (active) in assay [1]; 50 µM (active) in assay [2]; 14.5 µM (active) in [5]; 19.6 µM (active) with MYC, MYC (gene 4609); 32 µM (active) in assay [11]; 50 µM (active) in assay [14]. The AC50 in assay [17] is 9.92 µM (active). The molecule was classed as inactive in assay [3], in [4], in [6], in assay [7], in assay [8] and in assay [9]. Also, the call in assay [10], in assay [12], in assay [13], in [15] and in assay [16] was inactive.

`CCC(=NOC/C=C/Cl)C1=C(O)CC(C2CCOCC2)CC1=O` (stereo not drawn): the call in assay [1], in assay [2], in assay [3], in assay [4], in [5] and in assay [6] was inactive. Besides, the outcome is “inactive” in assay [7]; “inactive” in assay [8]; “inactive” in [9]; “inactive” with MYC, MYC (gene 4609); “inactive” in [10]; “inactive” in assay [11]. Besides, the molecule was classed as inactive in assay [12], in assay [13], in [14], in assay [15], in assay [16] and in [17].

Take `COc1cc(OC)nc(Sc2cccc(Cl)c2C(=O)O)n1`: the call in [1], in assay [2], in assay [3], in [4], in assay [5] and in assay [6] was inactive. Moreover, the outcome is “inactive” in assay [18]; “inactive” in assay [8]; “inactive” in assay [9]; “inactive” with MYC, MYC (gene 4609); “inactive” in [10]; “inactive” in [11]. Moreover, the call in [12], in assay [13], in assay [14], in assay [15], in [16] and in [17] was inactive.

With `CON=C(C(=O)OC)c1ccccc1CON=C(C)c1cccc(C(F)(F)F)c1`, the outcome in assay [1], in [2], in assay [3], in [4], in assay [5] and in [6] was inactive. Moreover, the outcome is “inactive” in assay [7]; “inactive” in assay [8]; “inactive” in assay [9]; “inactive” with MYC, MYC (gene 4609); “inactive” in assay [10]; “inactive” in [11]. The result in assay [19], in [12], in assay [13], in [15], in [16] and in assay [17] was inactive. The AC50 in assay [14] is 50 µM (active).
